According to PubChem BioAssay (Tox21):
Records with an inconclusive call do not appear. Active and inactive are the calls of the source. Calls follow the shape of the dose curve; as a rule, active = well fitted curve in the direction sought with a large enough effect in the repeat runs; inconclusive = weak or mixed curves; inactive = no such curve, though single readings can be large; an effect the other way counts as inactive or inconclusive. Where a SMILES comes first, the peptide text is derived from it.

What was measured:
[1] = A CellTox Green Cytotoxicity Assay to monitor cytotoxicity in HepG2 cells - 16 hour (AID 1224876); also: nearly all actives have a fitted effect of over 45% in size
Procedure, shortened: (§1)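 Continuous culture of HepG2 cells with a membrane-impermeant DNA dye; rising fluorescence marks dead cells. Compound exposure lasted up to 40 h at 37 C, with reads every 8 h from 0 h.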

[2] = qHTS RealTime-Glo MT Cell Viability Assay in HepG2 cells - 32 hour (AID 1224877); also: nearly all actives have a fitted effect of over 55% in size
Procedure, shortened: (§2)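 Luminescence read-out: viable HepG2 cells reduce a prosubstrate to a NanoLuc substrate, giving a signal proportional to live cell number. Reads taken at 0, 8, 16, 24, 32 and 40 h of compound exposure at 37 C.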

[3] = A CellTox Green Cytotoxicity Assay to monitor cytotoxicity in HepG2 cells - 24 hour (AID 1224878); also: nearly all actives have a fitted effect of over 45% in size
Procedure, shortened: as §1

[4] = A CellTox Green Cytotoxicity Assay to monitor cytotoxicity in HepG2 cells - 40 hour (AID 1224879); also: nearly all actives have a fitted effect of over 40% in size
Procedure, shortened: as §1

[5] = qHTS RealTime-Glo MT Cell Viability Assay in HEK293 cells - 0 hour (AID 1224880); also: top concentration of the series differs between compounds; nearly all actives have a fitted effect of over 45% in size
Procedure, shortened: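 qHTS format; HEK293 cells with NanoLuc/prosubstrate reagent, 37 C/5% CO2 for 5 h pre-dosing; compounds 23 nL in DMSO; luminescence at each time point reflects viable cells.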

[6] = A CellTox Green Cytotoxicity Assay to monitor cytotoxicity in HEK293 cells - 32 hour (AID 1224881); also: nearly all actives have a fitted effect of over 40% in size
Procedure, shortened: (§3)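 Each value comes from one timepoint of a single continuous run in which HEK293 cells with CellTox Green were exposed to compound for up to 40 h at 37 C, dye fluorescence rising with cell death.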

[7] = A CellTox Green Cytotoxicity Assay to monitor cytotoxicity in HepG2 cells - 0 hour (AID 1224882); also: nearly all actives have a fitted effect of over 35% in size
Procedure, shortened: as §1

[8] = A CellTox Green Cytotoxicity Assay to monitor cytotoxicity in HEK293 cells - 8 hour (AID 1224884); also: nearly all actives have a fitted effect of over 35% in size
Procedure, shortened: as §3

[9] = qHTS RealTime-Glo MT Cell Viability Assay in HepG2 cells - 16 hour (AID 1224885); also: nearly all actives have a fitted effect of over 50% in size
Procedure, shortened: as §2

[10] = A CellTox Green Cytotoxicity Assay to monitor cytotoxicity in HepG2 cells - 32 hour (AID 1224883); also: nearly all actives have a fitted effect of over 50% in size
Procedure, shortened: as §1
% is scaled to controls: 0 for no effect and ±100 for the full control effect.

C=CCN1C[C@H](C(=O)N(CCCN(C)C)C(=O)NCC)C[C@@H]2c3cccc4[nH]cc(c34)C[C@H]21
inactive: Potency [1] | outcome [2] | Potency [3] | Potency [4] | Potency [5] | Potency [6] | Potency [7] | Potency [8] | outcome [9]

CC(=O)CC(=O)Nc1ccc(C)cc1C
inactive: Potency [1] | outcome [2] | Potency [3] | Potency [4] | Potency [5] | Potency [6] | Potency [7] | Potency [8] | outcome [9]

CC(=O)N[C@@H](CO)C(=O)N[C@@H](CC(=O)O)C(=O)N[C@@H](CCCCN)C(=O)N1CCC[C@H]1C(=O)O (Ac-SDKP-OH)
inactive: Potency [1] | outcome [2] | Potency [3] | Potency [4] | Potency [5] | Potency [6] | Potency [7] | Potency [10] | Potency [8] | outcome [9]

CO[C@@]1(NC(=O)Cc2cccs2)C(=O)N2C(C(=O)O)=C(COC(N)=O)CS[C@@H]21
inactive: Potency [1] | outcome [2] | Potency [3] | Potency [4] | Potency [5] | Potency [6] | Potency [10] | Potency [8]

C=Cc1ccc(C(C)(C)C)cc1
inactive: Potency [1] | outcome [2] | Potency [3] | Potency [4] | Potency [5] | Potency [6] | Potency [7] | Potency [10] | Potency [8] | outcome [9]

O=C(Cl)c1ccccc1[N+](=O)[O-]
inactive: Potency [1] | outcome [2] | Potency [3] | Potency [4] | Potency [5] | Potency [6] | Potency [7] | Potency [10] | Potency [8] | outcome [9]

Cc1cc(-c2ccccc2)nnc1NCCN1CCOCC1
inactive: Potency [1] | outcome [2] | Potency [3] | Potency [4] | Potency [5] | Potency [6] | Potency [10] | Potency [8] | outcome [9]

O=C1NC(c2ccccc2)(c2ccccc2)C(=O)N1COP(=O)(O)O
inactive: Potency [1] | outcome [2] | Potency [3] | Potency [4] | Potency [5] | Potency [6] | Potency [10] | Potency [8] | outcome [9]

Cn1nnc2c(C(N)=O)ncn2c1=O
inactive: Potency [1] | outcome [2] | Potency [3] | Potency [4] | Potency [5] | Potency [6] | Potency [7] | Potency [8]

CN1C[C@@H]2C[C@H]1CN2c1cc2c(cc1F)c(=O)c(C(=O)O)cn2C1CC1
inactive: cytotoxicity increase [1] 2.35% [at 15.8 µM] | activity change, negative = cytotoxic [2] 4.04% [at 15.8 µM] | cytotoxicity [3] 0.282% [at 15.8 µM] | cytotoxicity increase [4] 4.83% [at 15.8 µM] | activity change, negative = cytotoxicity [5] -2.3% [at 15.8 µM] | cytotoxicity increase [6] -7.04% [at 15.8 µM] | cytotoxicity [7] 2.16% [at 15.8 µM] | cytotoxicity increase [8] -14% [at 15.8 µM] | activity change, negative = cytotoxic [9] 6.14% [at 15.8 µM]

OCC(O)CN1CCN(c2ccccc2)CC1 (configuration not stated)
inactive: Potency [1] | outcome [2] | Potency [3] | Potency [4] | Potency [5] | Potency [6] | Potency [7] | Potency [8] | outcome [9]

NCC1(Cc2noc(=O)[nH]2)CCCCC1
inactive: Potency [1] | outcome [2] | Potency [3] | Potency [4] | Potency [5] | Potency [6] | Potency [10] | Potency [8]

N#Cc1cscn1
inactive: Potency [1] | outcome [2] | Potency [3] | Potency [4] | Potency [5] | Potency [7] | Potency [10] | Potency [8] | outcome [9]
